{"source": "PubChem BioAssay AID1851", "about": "(National Center for Advancing Translational Sciences (NCATS), 2009)", "note": "Among all 16,000 compounds or so, about 2,600 (16%) were called active. Not shown: some 20% with an inconclusive outcome. Only a sample is shown. Unmarked numbers belong to inactive results. Calls follow the shape of the dose curve; as a rule, active = well fitted curve in the direction sought with a large enough effect; inconclusive = small, poorly fitted or top-dose-only effect, or effect the other way; inactive = no such curve, though single readings can be large or run the other way. % is scaled to controls: 0 for no effect and ±100 for the full control effect."}
{"molecular_target": "Cytochrome P450 2D6 (Homo sapiens) (UniProt P10635)", "sequence (P10635 whole entry, looked up)": "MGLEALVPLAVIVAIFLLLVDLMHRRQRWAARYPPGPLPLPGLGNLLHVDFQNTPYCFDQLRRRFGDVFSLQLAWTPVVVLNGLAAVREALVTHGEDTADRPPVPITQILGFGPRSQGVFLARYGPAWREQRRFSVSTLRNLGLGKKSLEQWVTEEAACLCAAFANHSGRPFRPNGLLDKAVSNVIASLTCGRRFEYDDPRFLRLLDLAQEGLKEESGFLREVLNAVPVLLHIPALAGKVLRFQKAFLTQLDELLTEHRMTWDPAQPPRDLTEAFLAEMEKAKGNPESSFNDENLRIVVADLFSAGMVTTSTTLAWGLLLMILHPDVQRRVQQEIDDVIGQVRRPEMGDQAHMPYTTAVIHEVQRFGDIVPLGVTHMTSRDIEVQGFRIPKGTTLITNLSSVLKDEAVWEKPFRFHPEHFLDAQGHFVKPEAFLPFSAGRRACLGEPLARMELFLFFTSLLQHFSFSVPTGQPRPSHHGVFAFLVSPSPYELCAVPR", "assay": "Cytochrome panel assay with activity outcomes", "details": "recombinant CYP, pro-luciferin dealkylation, luminescence, p450-cyp2d6; series mostly up to 57.1 µM; activity, negative = inhibition: at the top concentration"}
{"smiles": "N#CCCSC(=S)[C@H]1CCCC1=N", "activity, negative = inhibition": "-9.64% [at 11.4 µM]"}
{"smiles": "Cc1[nH]n2c(=O)c(C#N)c(-c3ccccc3)nc2c1-c1ccccc1", "activity, negative = inhibition": "1.51%"}
{"smiles": "OCCN=c1cc(-c2ccccc2)oc2ccc(Cl)cc12", "AC50": "6.31 µM (active)"}
{"smiles": "O=C(O)c1c(Br)c(Br)c(Br)c(Br)c1C1c2ccc(O)cc2Oc2cc(O)ccc21", "activity, negative = inhibition": "-6.23% [at 11.4 µM]"}
{"smiles": "O=C(Nc1ccccc1N1CCN(C(=O)c2ccc(Cl)cc2)CC1)c1cc(Br)ccc1Cl", "activity, negative = inhibition": "-24.3%"}
{"smiles": "O=C1C(=O)c2ccccc2C(O)=C1C(CCc1ccccc1)C1=C(O)c2ccccc2C(=O)C1=O", "activity, negative = inhibition": "-9.56% [at 11.4 µM]"}
{"smiles": "COc1ccccc1-c1nnc(SCc2nc3ccccc3s2)n1C", "activity, negative = inhibition": "-12.9%"}
{"smiles": "CCOC(=O)Cc1csc(NC(=S)NC(=O)c2ccc(F)cc2)n1", "AC50": "inactive"}
{"smiles": "COc1cccc(C2=NOC(C(=O)Nc3cccnc3)C2)c1", "note": "(stereo not drawn)", "AC50": "11.2 µM (active)"}
{"smiles": "CS(=O)(=O)Nc1ccc(S(=O)(=O)N2CCOCC2)cc1", "activity, negative = inhibition": "4.02%"}
{"smiles": "CCOC(=O)c1oc2ccccc2c1NC(=O)c1ccc(S(=O)(=O)N(C)C)cc1", "activity, negative = inhibition": "15%"}
{"smiles": "COCCn1nc2cc(C(=O)NCc3cc(C(F)(F)F)cc(C(F)(F)F)c3)ccc2c1OC", "AC50": "2.51 µM (active)"}
{"smiles": "Clc1ccc(Cl)c(OCc2cc(-c3ccccc3Cl)on2)c1", "activity, negative = inhibition": "8.16%"}
{"smiles": "Cc1ccc(-n2c(O)c(/C=N/n3cnnc3)c3ccccc3c2=O)cc1", "activity, negative = inhibition": "-15.6%"}
{"smiles": "Cc1nc2cnc(N(C)C)nc2n(C2CC2)c1=O", "activity, negative = inhibition": "-4.46%"}
{"smiles": "CC(=O)C1=C(NC(=O)c2ccc(F)cc2)CC2C1C2(C)C", "note": "(stereo not drawn)", "activity, negative = inhibition": "-18.4%"}
{"smiles": "O=C(NC(NC(=S)Nc1cc(Cl)ccc1Cl)C(Cl)(Cl)Cl)c1ccco1", "note": "(stereo not drawn)", "AC50": "11.2 µM (active)"}
{"smiles": "NCC[C@H](N)C(=O)O", "activity, negative = inhibition": "6.66% [at 11.4 µM]"}
{"smiles": "O=[N+]([O-])c1cccnc1N1CCOCC1", "activity, negative = inhibition": "-5.33%"}
{"smiles": "O=C(OC1CCN(c2ccc([N+](=O)[O-])cc2)CC1)c1ccccc1", "activity, negative = inhibition": "4.95%"}
{"smiles": "Cc1nn(-c2ccc(F)cc2)c(C)c1NS(=O)(=O)c1ccc2ccccc2c1", "AC50": "11.2 µM (active)"}
{"smiles": "CO/N=C\\c1ccc(C(=O)N2[C@H](c3ccc(C)cc3)[C@@H](C)CC[C@H]2C(=O)OC)cc1", "activity, negative = inhibition": "16% [at 11.4 µM]"}
{"smiles": "CC(C)NC(=O)N1CC[C@@]2(CCCN(S(C)(=O)=O)C2)C1", "activity, negative = inhibition": "-3.82%"}
{"smiles": "CCC(=O)O[C@H](CC(=O)O)C[N+](C)(C)C", "activity, negative = inhibition": "8.38%"}
{"smiles": "CC1=CC(=O)c2ccccc2C1=O", "AC50": "7.94 µM (active)"}
{"smiles": "COc1ccccc1NC(=O)C(C/C=C(\\C)Cl)C(C)=O", "note": "(stereo not drawn)", "activity, negative = inhibition": "-14%"}
{"smiles": "CCCc1nnc(SCC(=O)N2CCCC(C)C2)n1CC1CCCO1", "note": "(stereo not drawn)", "activity, negative = inhibition": "11.4%"}
{"smiles": "CN(C)c1ccc(NC(=O)c2cccc(N3C(=O)C4C5C=CC(C5)C4C3=O)c2)cc1", "note": "(stereo not drawn)", "activity, negative = inhibition": "-1.14%"}
